Assay results as given in PubChem BioAssay (NCATS).
Records with an inconclusive call do not appear. Calls of active or inactive are those of the source. Unless noted, the call rests on the fitted dose curve; in most records, active means well fitted cell-killing curve with a large enough effect; inconclusive means small, poorly fitted or top-dose-only effect, or effect the other way; inactive means no such curve, though single readings can be large or run the other way.

Tests used:
[1] = Quantitative High-Throughput drug screen in 47 multiple myeloma cell lines against the NCATS MIPE library collection: XG1_PLB cell viability assay (AID 1919866); further: potency means the concentration at half of the fitted maximal effect; nearly all actives have a fitted effect of over 35% in size
In short: (§1)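 qHTS format: cells plated (500/well), pin-dosed with MIPE 4.0 compounds, kept 48 h at 37 °C. Readout was CellTiter-Glo luminescence, median RLU.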

[2] = Quantitative High-Throughput drug screen in 47 multiple myeloma cell lines against the NCATS MIPE library collection: VP6_DJ cell viability assay (AID 1919867); further: potency means the concentration at half of the fitted maximal effect; nearly all actives have a fitted effect of over 40% in size
In short: as §1

[3] = Quantitative High-Throughput drug screen in 47 multiple myeloma cell lines against the NCATS MIPE library collection: UTMC2_PLB cell viability assay (AID 1919868); details: CellTiter-Glo ATP luminescence, 48 h; viability (% of DMSO control): at 45.8 µM (top of the series) unless noted; further: nearly all actives have a fitted effect of over 55% in size; further: potency means the concentration at half of the fitted maximal effect
In short: as §1

[4] = Quantitative High-Throughput drug screen in 47 multiple myeloma cell lines against the NCATS MIPE library collection: PE2_PLB cell viability assay (AID 1919869); further: potency means the concentration at half of the fitted maximal effect; nearly all actives have a fitted effect of over 35% in size
In short: as §1

[5] = Quantitative High-Throughput drug screen in 47 multiple myeloma cell lines against the NCATS MIPE library collection: PCM6_Riken cell viability assay (AID 1919870); further: potency means the concentration at half of the fitted maximal effect; nearly all actives have a fitted effect of over 30% in size
In short: as §1

[6] = Quantitative High-Throughput drug screen in 47 multiple myeloma cell lines against the NCATS MIPE library collection: KMS11_JCRBsus cell viability assay (AID 1919873); further: potency means the concentration at half of the fitted maximal effect; nearly all actives have a fitted effect of over 50% in size
In short: as §1

[7] = Quantitative High-Throughput drug screen in 47 multiple myeloma cell lines against the NCATS MIPE library collection: KMS28BM_JCRB cell viability assay (AID 1919874); further: potency means the concentration at half of the fitted maximal effect; nearly all actives have a fitted effect of over 35% in size
In short: as §1

[8] = qHTS drug screen for cell cycle checkpoint inhibitors in PARPi-resistant BRCA-mutant ovarian cancer cell lines. (AID 1963452; calls by dose curve); details: PEO1/OlaR viability, CellTiter-Glo luminescence, 96 h, stronger effect = lower value
In short: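 PEO1, PEO4 and PEO1/OlaR ovarian cancer cells, 600 per well, exposed 96 h at 37C to a dilution series. Viability read by CellTiter-Glo luminescence, normalized to DMSO and empty wells; activity summarized as Z-AUC.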

[9] = Quantitative High-Throughput drug screen in 47 multiple myeloma cell lines against the NCATS MIPE library collection: RPMI8226_ATCC cell viability assay (AID 1919871); further: potency means the concentration at half of the fitted maximal effect; nearly all actives have a fitted effect of over 30% in size
In short: as §1

[10] = Quantitative High-Throughput drug screen in 47 multiple myeloma cell lines against the NCATS MIPE library collection: OPM2_DSMZ cell viability assay (AID 1919872); further: potency means the concentration at half of the fitted maximal effect; nearly all actives have a fitted effect of over 30% in size
In short: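 We plated 500 myeloma cells per well, pinned in MIPE 4.0 compounds, and incubated for 48 hours at 37C. ATP was then quantified with CellTiter-Glo, with DMSO and media-only wells defining 100% and 0%.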

[11] = qHTS for identification of novel therapeutic agents for treatment of microphthalmiaassociated transcription factor (MiT) renal cell carcinoma (RCC) (AID 1963991; calls by dose curve; further: potency means the concentration at half of the fitted maximal effect); details: CellTiter-Glo, 48 h; for Potency: active = Z-AUC below -0.8 in all three lines; for z-score: stronger effect = lower value
In short: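 Curves over 11 concentrations were fitted to CellTiter-Glo luminescence, scaled between empty wells (0%) and DMSO (100%) viability. Cells were UOK109, UOK124 and UOK145 TFE3-fusion RCC lines at 500/well, exposed 48 hours at 37 C.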

[12] = measured here: PEO1 parental Z-AUC
[13] = TFE3-RCC UOK109 viability, measured here: UOK109 Z-AUC
[14] = TFE3-RCC viability, measured here: UOK124 Z-AUC
[15] = TFE3-RCC viability, measured here: UOK145 Z-AUC

SMILES	Potency [1]	Potency [2]	Potency [3]	Potency [4]	Potency [5]	Potency [6]	Potency [7]	Z-AUC [8]	Z-AUC [8, 12]	Z-AUC ([8]; measured here: PEO4 Z-AUC)	Potency [9]	Potency [10]	Potency ([11]; TFE3-RCC UOK109 viability)	z-score [11, 13]	z-score [11, 14]	z-score [11, 15]	viability (% of DMSO control) [3]
CNc1nccc(-c2cccnc2Oc2cc(C(=O)Nc3cccc(C(F)(F)F)c3)ccc2C)n1	2.35 µM (active)	5.26 µM (active)	14.8 µM (active)	6.62 µM (active)	4.18 µM (active)	18.7 µM (active)	23.5 µM (active)	0.523 (inactive)	-0.637	0.0306	–	–	–	–	–	–	–
CN1CCN(c2ccc3nc(-c4c(N)c5c(F)cccc5[nH]c4=O)[nH]c3c2)CC1	3.32 µM (active)	2.35 µM (active)	5.9 µM (active)	5.26 µM (active)	2.64 µM (active)	10.5 µM (active)	14.8 µM (active)	-0.169 (inactive)	-0.682	-0.379	29.6 µM (active)	–	–	–	–	–	–
CC[C@H](CO)Nc1nc(NCc2ccccc2)c2ncn(C(C)C)c2n1	16.6 µM (active)	18.7 µM (active)	23.5 µM (active)	14.8 µM (active)	9.35 µM (active)	20.9 µM (active)	–	0.956 (inactive)	1.03	1.29	–	–	–	–	–	–	–
C=CC(=O)Nc1cccc(Oc2nc(Nc3ccc(N4CCN(C)CC4)cc3)ncc2Cl)c1	13.2 µM (active)	5.9 µM (active)	6.62 µM (active)	5.9 µM (active)	16.6 µM (active)	1.05 µM (active)	14.8 µM (active)	-0.847 (inactive)	-0.559	-0.604	–	11.8 µM (active)	0.833 µM (active)	-2.72	-0.851	-2.36	–
Nc1nccc(Oc2ccc(NC(=O)c3c[nH]cc(-c4ccc(F)cc4)c3=O)cc2F)c1Cl	18.7 µM (active)	16.6 µM (active)	29.6 µM (active)	18.7 µM (active)	18.7 µM (active)	–	20.9 µM (active)	-0.747 (inactive)	-0.587	-1.14	20.9 µM (active)	–	–	–	–	–	–
Cc1nc(N)ncc1-c1nc(N2CCOCC2)c2sc(C(C)(C)O)cc2n1	1.66 µM (active)	0.935 µM (active)	0.332 µM (active)	1.05 µM (active)	–	0.0833 µM (active)	–	0.231 (inactive)	0.219	0.116	0.264 µM (active)	3.72 µM (active)	–	–	–	–	–
O=C(c1ccc(Nc2nccc(-c3cc4ccccc4s3)n2)cc1)N1CCC(N2CCCC2)CC1	4.69 µM (active)	3.32 µM (active)	6.62 µM (active)	7.43 µM (active)	1.87 µM (active)	5.9 µM (active)	9.35 µM (active)	0.507 (inactive)	0.645	0.0416	–	20.9 µM (active)	–	–	–	–	–
CN(c1ncccc1CNc1nc(Nc2ccc3c(c2)CC(=O)N3)ncc1C(F)(F)F)S(C)(=O)=O	3.32 µM (active)	2.64 µM (active)	2.35 µM (active)	3.32 µM (active)	2.35 µM (active)	2.64 µM (active)	6.62 µM (active)	-0.236 (inactive)	-0.701	-0.665	–	7.43 µM (active)	–	–	–	–	–
CNC(=O)c1ccccc1Nc1nc(Nc2ccc(N3CCOCC3)cc2OC)ncc1Cl	6.62 µM (active)	0.526 µM (active)	0.209 µM (active)	1.18 µM (active)	10.5 µM (active)	0.372 µM (active)	0.935 µM (active)	0.733 (inactive)	0.134	0.16	–	4.18 µM (active)	–	–	–	–	–
COc1c(OCCCN2CCOCC2)ccc2c3n(c(=NC(=O)c4cnc(N)nc4)nc12)CCN3	1.44 µM (active)	0.457 µM (active)	0.115 µM (active)	0.457 µM (active)	–	0.0323 µM (active)	0.115 µM (active)	-1.27 (inactive)	-1.04	-0.708	0.129 µM (active)	2.04 µM (active)	0.0407 µM (active)	-1.18	-2.73	-1.79	–
CN(C)CCCN=c1c2ccccc2n(C)c2[nH]c(=O)n(C)c(=O)c12	14.8 µM (active)	14.8 µM (active)	–	16.6 µM (active)	14.8 µM (active)	14.8 µM (active)	16.6 µM (active)	0.193 (inactive)	1.79	1.54	–	20.9 µM (active)	–	–	–	–	91.5% (active)
CC(C)c1ccccc1Cc1cc(C(=O)Nc2ccc(S(=O)(=O)c3ccccc3C(C)(C)C)cc2)c(O)c(O)c1O	3.72 µM (active)	5.26 µM (active)	4.69 µM (active)	5.26 µM (active)	7.43 µM (active)	5.26 µM (active)	10.5 µM (active)	0.413 (inactive)	0.393	0.535	–	–	–	–	–	–	–
